# According to PubChem BioAssay (NCATS):
# Records with an inconclusive call do not appear. Calls of active or inactive are those of the source. Calls come from the whole dose curve; as a rule, active = well fitted cell-killing curve with a large enough effect; inconclusive = small, poorly fitted or top-dose-only effect, or effect the other way; inactive = no such curve, though single readings can be large or run the other way.
# Key:
# [1] = Quantitative High-Throughput drug screen in 47 multiple myeloma cell lines against the NCATS MIPE library collection: FR4_PLB cell viability assay (AID 1918924; note: nearly all actives have a fitted effect of over 35% in size); details: FR4_PLB myeloma cells viability, CellTiter-Glo ATP, 48 h; series mostly up to 45.8 µM
# Method in brief: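 CellTiter-Glo luminescence (ATP) after 48 h compound exposure, 37C/5% CO2; 500 cells/well; MIPE 4.0 approved/investigational drugs pinned in; DMSO = 100%, media only = 0% viability.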
# [2] = Quantitative High-Throughput drug screen in 47 multiple myeloma cell lines against the NCATS MIPE library collection: Delta47_JCRB cell viability assay (AID 1918925; note: nearly all actives have a fitted effect of over 45% in size); details: Delta47 myeloma viability, CellTiter-Glo ATP, 48 h; series mostly up to 45.8 µM
# Method in brief: (§1)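 Primary qHTS used for cherry-picking: cells at 500/well, library compounds for 48 h (37C, 5% CO2), luminescent ATP assay.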
# [3] = Quantitative High-Throughput drug screen in 47 multiple myeloma cell lines against the NCATS MIPE library collection: EJM_DSMZ cell viability assay (AID 1918926; note: nearly all actives have a fitted effect of over 30% in size); details: EJM myeloma cell viability, CellTiter-Glo ATP, 48 h; series mostly up to 45.8 µM
# Method in brief: as §1
# [4] = Quantitative High-Throughput drug screen in 47 multiple myeloma cell lines against the NCATS MIPE library collection: AMO1_DSMZ cell viability assay (AID 1918927; note: nearly all actives have a fitted effect of over 30% in size); details: AMO1 myeloma cells viability, CellTiter-Glo ATP luminescence, 48 h; series mostly up to 45.8 µM
# Method in brief: as §1
# [5] = Quantitative High-Throughput drug screen in 47 multiple myeloma cell lines against the NCATS MIPE library collection: ARP1_JJKsccF8 cell viability assay (AID 1918928; note: nearly all actives have a fitted effect of over 40% in size); details: ARP1 myeloma cells viability, CellTiter-Glo ATP, 48 h; series mostly up to 45.8 µM
# Method in brief: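 Luminescence from CellTiter-Glo, taken after 5 min at room temperature, reports cellular ATP as viability. Cells (500 per well) had been treated 48 h at 37 °C with MIPE 4.0 compounds, scaled between DMSO and medium-only controls.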
# Potency is the fitted concentration of half-maximal effect.
SMILES,Potency [1],Potency [2],Potency [3],Potency [4],Potency [5]
CC[C@H](CC[C@@H](C)[C@H]1CC[C@H]2[C@@H]3CC=C4C[C@@H](O)CC[C@]4(C)[C@@H]3CC[C@]12C)C(C)C,inactive,inactive,inactive,inactive,inactive
C[C@@]12C(=O)OC(=O)[C@@]1(C)C1CCC2O1,1480 nM (active),935 nM (active),2640 nM (active),1320 nM (active),833 nM (active)
C=CC(=O)Nc1cccc(Nc2nc(NC3CCC(N(C)C)CC3)nc3c2ncn3C(C)C)c1 (stereo not given),235 nM (active),235 nM (active),8.3 nM (active),–,743 nM (active)
CC(=O)O[C@@]12CO[C@H]1C[C@H](O)[C@@]1(C)C(=O)[C@H](O)C3=C(C)[C@@H](OC(=O)C(O)[C@@H](NC(=O)OC(C)(C)C)c4ccccc4)C[C@@](O)([C@@H](OC(=O)c4ccccc4)[C@@H]21)C3(C)C (stereo not given in full),inactive,inactive,–,inactive,inactive
CCOC(=O)N1CCN([N+]([O-])=NOc2ccc([N+](=O)[O-])cc2[N+](=O)[O-])CC1,5900 nM (active),1480 nM (active),2640 nM (active),10500 nM (active),2960 nM (active)
CC(=O)OCC(=O)[C@@]1(O)CC[C@H]2[C@@H]3CCC4=CC(=O)CC[C@]4(C)[C@@H]3C(=O)C[C@@]21C,inactive,inactive,inactive,inactive,inactive
COC1=C2C[C@@H](C)C[C@H](OC)[C@@H](O)[C@@H](C)C=C(C)[C@H](OC(N)=O)[C@@H](OC)C=CC=C(C)C(=O)NC(=CC1=O)C2=O,332 nM (active),132 nM (active),372 nM (active),–,118 nM (active)
C[C@@H]1[C@H](C)CC[C@]2(C(=O)O)CC[C@]3(C)C(=CC[C@@H]4[C@@]5(C)C[C@@H](O)[C@H](O)[C@@](C)(CO)[C@H]5CC[C@]43C)[C@@H]12,inactive,inactive,inactive,inactive,inactive
O=C(C=CC#Cc1cccc(NS(=O)(=O)c2ccccc2)c1)NO,1180 nM (active),1180 nM (active),5900 nM (active),–,372 nM (active)
CN[C@@H]1C[C@H]2O[C@@](C)([C@H]1OC)n1c3ccccc3c3c4c(c5c6ccccc6n2c5c31)C(=O)N[C@H]4O,2090 nM (active),46.9 nM (active),526 nM (active),–,833 nM (active)
CC(=O)C1=C(O)C=C2Oc3c(C(C)=O)c(O)c(C)c(O)c3C2(C)C1=O (stereo not given),inactive,inactive,inactive,–,inactive
N#CC(=C(N)Sc1ccc(N)cc1)c1ccccc1C(F)(F)F,inactive,5900 nM (active),inactive,–,14800 nM (active)
CC(=O)[C@]1(O)Cc2c(O)c3c(c(O)c2[C@@H](O[C@H]2C[C@H](N)[C@@H](O)[C@H](C)O2)C1)C(=O)c1ccccc1C3=O,469 nM (active),105 nM (active),118 nM (active),833 nM (active),264 nM (active)
C[C@H](CCC(=O)O)[C@H]1CC[C@H]2[C@@H]3[C@H](O)C[C@@H]4C[C@H](O)CC[C@]4(C)[C@@H]3CC[C@]12C,inactive,inactive,–,inactive,–
O=c1[nH]c(=O)n([C@H]2C[C@@H](O)[C@@H](CO)O2)cc1F,13200 nM (active),18700 nM (active),–,1660 nM (active),–
CCNC(=O)Nc1ccc(-c2nc3c(c(N4CCOC[C@H]4C)n2)CCN(C2COC2)C3)cc1,935 nM (active),743 nM (active),7430 nM (active),1320 nM (active),743 nM (active)
C=C1C(=O)O[C@H]2[C@@H]1CCC(C)=CCC[C@@]1(C)O[C@@H]21,4690 nM (active),2350 nM (active),5260 nM (active),3320 nM (active),4690 nM (active)
NC(=O)c1ncn([C@@H]2O[C@H](CO)[C@@H](O)[C@@H]2O)c1O,18700 nM (active),inactive,inactive,–,13200 nM (active)
CC(C=CC1=C(C)CCCC1(C)C)=CC=CC(C)=CC(=O)Nc1ccc(O)cc1,9590 nM (active),3820 nM (active),8550 nM (active),3400 nM (active),19100 nM (active)
COc1cc(OC)cc(-c2ccc3ncc4ccc(=O)n(-c5ccc(N6CCNCC6)c(C(F)(F)F)c5)c4c3c2)c1,4690 nM (active),1480 nM (active),–,1180 nM (active),–
CC(C)OC(=O)[C@H](C)N[P@](=O)(OC[C@H]1O[C@@H](n2ccc(=O)[nH]c2=O)[C@](C)(F)[C@H]1O)Oc1ccccc1,inactive,inactive,inactive,inactive,inactive
O=C(C=Cc1ccc(CN(CCO)CCc2c[nH]c3ccccc23)cc1)NO,74.3 nM (active),105 nM (active),235 nM (active),93.5 nM (active),83.3 nM (active)
CNC(=O)c1cccc(-c2ccc3c(N4CCOC[C@H]4C)nc(N4CCOC[C@H]4C)nc3n2)c1,66.2 nM (active),29.6 nM (active),1660 nM (active),83.3 nM (active),18.7 nM (active)
C[C@H](NCc1ccc2c(c1)nc(NC(=O)c1ccc(-c3cn[nH]c3)s1)n2CCc1ccccc1)C(C)(C)C,1050 nM (active),662 nM (active),1050 nM (active),662 nM (active),1320 nM (active)
CCc1cnn2c(NCc3ccc[n+]([O-])c3)cc(N3CCCC[C@@H]3CCO)nc12,18.7 nM (active),33.2 nM (active),18.7 nM (active),23.5 nM (active),–
Cc1cc(-c2nnc3n2CCCCC3)c(C)n1-c1ccccc1,inactive,inactive,–,inactive,inactive

SMILES,Potency [1],Potency [2],Potency [3],Potency [4],Potency [5]
CCN(CC)CCNC(=O)c1c(C)[nH]c(C=C2C(=O)Nc3ccc(F)cc32)c1C,10800 nM (active),1520 nM (active),12100 nM (active),3400 nM (active),–
CNC(=O)c1ccc(Nc2cc(Nc3ccccc3S(=O)(=O)C(C)C)c3cc[nH]c3n2)nc1,4690 nM (active),662 nM (active),6620 nM (active),2090 nM (active),18700 nM (active)
CC(=O)N1CCN(c2ccc(OCc3nn(C)c(C)c3-c3cccc4c(CCCOc5cccc6ccccc56)c(C(=O)O)n(Cc5cccnc5)c34)cc2)CC1,10500 nM (active),332 nM (active),105 nM (active),52.6 nM (active),10500 nM (active)
COc1cc(N2CCC(C(N)=O)CC2)ccc1Nc1nc(N)c(Cl)c(Nc2ccccc2S(=O)(=O)C(C)C)n1,14800 nM (active),83.3 nM (active),105 nM (active),5260 nM (active),1320 nM (active)
OCCN1C[C@H](O)[C@@H](O)[C@H](O)[C@@H]1CO,inactive,–,inactive,inactive,inactive
C=CC[C@@H]1C=C(C)C[C@H](C)C[C@H](OC)[C@H]2O[C@@](O)(C(=O)C(=O)N3CCCC[C@H]3C(=O)O[C@H](C(C)=C[C@@H]3CC[C@H](O)[C@H](OC)C3)[C@@H](C)[C@@H](O)CC1=O)[C@@H](C)C[C@@H]2OC,2640 nM (active),1870 nM (active),–,2640 nM (active),2090 nM (active)
CON=C(C(=O)N[C@@H]1C(=O)N2C(C(=O)O)=C(CSC(=O)c3ccco3)CS[C@H]12)c1csc(N)n1,inactive,–,inactive,inactive,–
COc1ccc2cc([S+]([O-])Cc3ncc(C)c(OC)c3C)nc2c1,inactive,–,inactive,–,inactive
CCOC(=O)N1CCN([N+]([O-])=NOc2ccc([N+](=O)[O-])cc2C#N)CC1,743 nM (active),1050 nM (active),–,1050 nM (active),1050 nM (active)
O=C(NCc1ccccc1)[C@H](Cc1ccccc1)NC(=O)[C@@H]1O[C@@H]1C(=O)NCCc1ccc(O)cc1,inactive,–,83.3 nM (active),20900 nM (active),–
O=C1NC(=O)C(=Cc2ccc3nccc(-c4ccncc4)c3c2)S1,332 nM (active),–,662 nM (active),372 nM (active),83.3 nM (active)
OCC(O)C(O)C(O)CO (stereo not given),inactive,–,inactive,–,–
N=c1ccn2c(n1)O[C@H]1[C@@H](O)[C@@H](CO)O[C@H]12,inactive,–,inactive,–,332 nM (active)
C#C[C@]1(O)CC[C@@H]2[C@@H]3CCc4cc(O)ccc4[C@H]3CC[C@@]21C,16600 nM (active),7430 nM (active),–,16600 nM (active),23500 nM (active)
O=C(C=CC=Cc1ccc2c(c1)OCO2)N1CCCCC1,inactive,–,inactive,inactive,–
CN(N=O)C(=O)N[C@H]1C(O)OC(CO)[C@@H](O)[C@H]1O (stereo not given in full),inactive,inactive,–,inactive,inactive
COc1cccc2c1C(=O)c1c(O)c3c(c(O)c1C2=O)C[C@@](O)(C(=O)CO)C[C@H]3O[C@H]1C[C@H](N)[C@H](O)[C@H](C)O1,264 nM (active),148 nM (active),–,1050 nM (active),332 nM (active)
CC1(C)CC(O)CC(C)(C)N1[O],inactive,inactive,–,inactive,inactive
Cc1ccc([N+](=O)[O-])cc1S(=O)(=O)N(C)N=Cc1cnc2ccc(Br)cn12,16.6 nM (active),–,23.5 nM (active),14.8 nM (active),26.4 nM (active)
NC(=O)c1ncn([C@@H]2O[C@H](CO)[C@@H](O)[C@@H]2O)c1N,inactive,–,inactive,inactive,inactive
C[C@]12C=CC(=O)N[C@@H]1CC[C@H]1[C@H]3CC[C@@H](C(=O)Nc4cc(C(F)(F)F)ccc4C(F)(F)F)[C@@]3(C)CC[C@@H]12,18700 nM (active),–,–,inactive,–
COc1ccnc2[nH]cc(C(=O)C(=O)N3CCN(C(=O)c4ccccc4)C[C@@H]3C)c12,inactive,–,inactive,inactive,16600 nM (active)
C[C@H]1C[C@H]2[C@@H]3CCC4=CC(=O)C=C[C@]4(C)[C@@H]3C(=O)C[C@]2(C)[C@@]1(O)C(=O)CO,inactive,–,inactive,inactive,–
OC[C@@H](O)[C@@H](O)[C@H](O)[C@@H](O)CO,inactive,–,–,5900 nM (active),inactive
CC(=O)N[C@@H]1[C@H](O[C@@H]2c3ccc(c(Cl)c3)Oc3cc4cc(c3O[C@H]3O[C@H](CO)[C@@H](O)[C@H](O)[C@H]3NC(=O)CCCCCCCC(C)C)Oc3ccc(cc3Cl)C[C@H]3NC(=O)[C@H](N)c5ccc(O)c(c5)Oc5cc(O)cc(c5)[C@H](NC3=O)C(=O)N[C@H]4C(=O)N[C@H]3C(=O)N[C@@H]2C(=O)N[C@@H](C(=O)O)c2cc(O)cc(O[C@H]4O[C@H](CO)[C@@H](O)[C@H](O)[C@H]4O)c2-c2cc3ccc2O)O[C@H](CO)[C@@H](O)[C@@H]1O,inactive,–,inactive,inactive,inactive
COc1cc(OC)c(C=CS(=O)(=O)Cc2ccc(OC)c(NCC(=O)O)c2)c(OC)c1,118 nM (active),148 nM (active),–,33.2 nM (active),372 nM (active)
